Laboratory results taken from PubChem BioAssay (NCI).
The panel holds about 83,000 compounds, 20% with a hit somewhere; the sample as a whole holds those more often.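 Percent growth is the endpoint: 0 to 100 indicates growth inhibition (40 means 60% inhibition), 0 means no net growth, and negative values indicate cell death.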

Key:
Assay in all cases: NCI-60 one-dose screen, 48 h (100 = growth as untreated, 0 = no growth, -100 = all killed)
Conditions in all cases: 10 µM unless noted; active means growth percent below 10; inactive means the rest
NCI-H23 lung = test system: NCI-H23 lung
NCI-H226 lung = test system: NCI-H226 lung
NCI-H322M lung = test system: NCI-H322M lung
HOP-62 NSCLC = test system: HOP-62 NSCLC
NCI-H460 lung = test system: NCI-H460 lung
NCI-H522 lung = test system: NCI-H522 lung
A549/ATCC NSCLC = test system: A549/ATCC NSCLC
786-0 renal = test system: 786-0 renal
COLO 205 colon = test system: COLO 205 colon
DU-145 prostate = test system: DU-145 prostate
K-562 leukemia = test system: K-562 leukemia
MALME-3M melanoma = test system: MALME-3M melanoma
MDA-MB-231 breast = test system: MDA-MB-231 breast
RXF 393 renal = test system: RXF 393 renal
SF-268 CNS = test system: SF-268 CNS
SF-295 CNS = test system: SF-295 CNS
SF-539 CNS = test system: SF-539 CNS
UACC-257 melanoma = test system: UACC-257 melanoma
M14 melanoma = test system: M14 melanoma
HOP-92 NSCLC = test system: HOP-92 NSCLC

Measured: growth

CCNCC(C)(C)O
inactive: NCI-H23 lung 99.1% | NCI-H226 lung 105% | NCI-H322M lung 98% | HOP-62 NSCLC 100% | NCI-H460 lung 113% | NCI-H522 lung 109% | A549/ATCC NSCLC 96.1% | 786-0 renal 103% | COLO 205 colon 113% | DU-145 prostate 118% | K-562 leukemia 111% | MALME-3M melanoma 100% | MDA-MB-231 breast 94.9% | RXF 393 renal 117% | SF-268 CNS 119% | SF-295 CNS 103% | SF-539 CNS 102% | UACC-257 melanoma 98.7% | M14 melanoma 95.5%

CC(C)N1CC(=O)N2CSCC2C1=O (stereo not given)
inactive: NCI-H23 lung 111% | NCI-H226 lung 104% | NCI-H322M lung 115% | HOP-62 NSCLC 111% | NCI-H460 lung 108% | NCI-H522 lung 102% | A549/ATCC NSCLC 103% | 786-0 renal 107% | COLO 205 colon 114% | DU-145 prostate 107% | K-562 leukemia 104% | MDA-MB-231 breast 120% | RXF 393 renal 104% | SF-268 CNS 106% | SF-295 CNS 105% | SF-539 CNS 97.6% | UACC-257 melanoma 108% | M14 melanoma 104%

C/C(O)=C(/C=N\C(=S)Nc1ccc(S(=O)(=O)Nc2nccs2)cc1)C(=O)Nc1ccccc1C
inactive: NCI-H23 lung 94.6% | NCI-H226 lung 73.2% | NCI-H322M lung 99.7% | HOP-62 NSCLC 96.1% | NCI-H460 lung 102% | NCI-H522 lung 91.6% | A549/ATCC NSCLC 92.6% | 786-0 renal 96.7% | COLO 205 colon 104% | K-562 leukemia 93.7% | MALME-3M melanoma 108% | MDA-MB-231 breast 87% | RXF 393 renal 97.7% | SF-268 CNS 88.8% | SF-295 CNS 104% | SF-539 CNS 95.9% | UACC-257 melanoma 109% | M14 melanoma 100%

COC(=O)C1=C(C)C(=O)CC1
inactive: NCI-H23 lung 120% | NCI-H226 lung 109% | NCI-H322M lung 115% | HOP-62 NSCLC 114% | NCI-H460 lung 118% | NCI-H522 lung 101% | A549/ATCC NSCLC 112% | 786-0 renal 108% | COLO 205 colon 141% | K-562 leukemia 96.1% | MALME-3M melanoma 137% | MDA-MB-231 breast 102% | RXF 393 renal 143% | SF-268 CNS 111% | SF-295 CNS 135% | SF-539 CNS 109% | UACC-257 melanoma 110% | M14 melanoma 105%

COc1ccc2c(ccc[n+]2C)c1
inactive: NCI-H23 lung 99.6% | NCI-H226 lung 110% | NCI-H322M lung 105% | HOP-62 NSCLC 106% | NCI-H460 lung 106% | NCI-H522 lung 54.7% | A549/ATCC NSCLC 108% | 786-0 renal 97.3% | COLO 205 colon 111% | DU-145 prostate 126% | MALME-3M melanoma 110% | MDA-MB-231 breast 101% | RXF 393 renal 136% | SF-268 CNS 125% | SF-295 CNS 114% | SF-539 CNS 101% | UACC-257 melanoma 98.2% | M14 melanoma 108%

CS(=O)(=O)c1ccc(/C=C\C(=O)O)cc1
inactive: NCI-H23 lung 106% | NCI-H226 lung 96.1% | NCI-H322M lung 108% | HOP-62 NSCLC 99.5% | NCI-H460 lung 94.3% | NCI-H522 lung 99.5% | A549/ATCC NSCLC 106% | 786-0 renal 108% | COLO 205 colon 109% | DU-145 prostate 104% | K-562 leukemia 122% | MDA-MB-231 breast 110% | RXF 393 renal 95.7% | SF-268 CNS 94.1% | SF-295 CNS 103% | SF-539 CNS 91.8% | UACC-257 melanoma 99.7% | M14 melanoma 94.9%

COC1CC(OC(=O)c2ccc([N+](=O)[O-])cc2)C(COC(=O)c2ccc([N+](=O)[O-])cc2)O1 (stereo not given)
inactive: NCI-H23 lung 105% | NCI-H226 lung 88.9% | NCI-H322M lung 113% | HOP-62 NSCLC 118% | NCI-H460 lung 105% | NCI-H522 lung 118% | A549/ATCC NSCLC 103% | 786-0 renal 105% | COLO 205 colon 112% | DU-145 prostate 119% | K-562 leukemia 107% | MALME-3M melanoma 140% | MDA-MB-231 breast 105% | RXF 393 renal 103% | SF-268 CNS 112% | SF-295 CNS 94.5% | SF-539 CNS 105% | UACC-257 melanoma 91.9% | M14 melanoma 110%

O=C(CCl)Oc1ccc([N+](=O)[O-])cc1
inactive: NCI-H226 lung 102% | NCI-H322M lung 106% | HOP-62 NSCLC 98.9% | NCI-H460 lung 107% | HOP-92 NSCLC 78.5% | NCI-H522 lung 107% | A549/ATCC NSCLC 108% | 786-0 renal 108% | COLO 205 colon 116% | DU-145 prostate 113% | K-562 leukemia 103% | MALME-3M melanoma 116% | MDA-MB-231 breast 119% | RXF 393 renal 99.5% | SF-268 CNS 109% | SF-295 CNS 97.3% | SF-539 CNS 109% | UACC-257 melanoma 112%

CC(C)OCC(CCl)OC(=O)Nc1ccccc1 (stereo not given)
inactive: NCI-H23 lung 93% | NCI-H226 lung 100% | NCI-H322M lung 99.4% | HOP-62 NSCLC 104% | NCI-H460 lung 105% | NCI-H522 lung 98.4% | A549/ATCC NSCLC 102% | 786-0 renal 100% | COLO 205 colon 111% | DU-145 prostate 106% | K-562 leukemia 103% | MALME-3M melanoma 92.7% | MDA-MB-231 breast 94.8% | RXF 393 renal 113% | SF-268 CNS 101% | SF-295 CNS 108% | SF-539 CNS 98.1% | UACC-257 melanoma 102% | M14 melanoma 107%
